Among the data in paper PMC7862700, “An all-to-all approach to the identification of sequence-specific readers for epigenetic DNA modifications on cytosine” are binding signal values, retold here.

Common to all, as to experiment: DAPPL (digital affinity profiling via proximity ligation, sequencing); 10 mM Tris-HCl pH 7.5, 50 mM NaCl, 1 mM DTT, 4% glycerol, room temperature, 30 min; GST-TFs on glutathione beads, 16-mer random dsDNA library, 0.1% formaldehyde crosslink after washing; high values mean tight binding
One experiment deals with T1, FLI1 (Homo sapiens, UniProt Q01543 1-452).
T1 sequence: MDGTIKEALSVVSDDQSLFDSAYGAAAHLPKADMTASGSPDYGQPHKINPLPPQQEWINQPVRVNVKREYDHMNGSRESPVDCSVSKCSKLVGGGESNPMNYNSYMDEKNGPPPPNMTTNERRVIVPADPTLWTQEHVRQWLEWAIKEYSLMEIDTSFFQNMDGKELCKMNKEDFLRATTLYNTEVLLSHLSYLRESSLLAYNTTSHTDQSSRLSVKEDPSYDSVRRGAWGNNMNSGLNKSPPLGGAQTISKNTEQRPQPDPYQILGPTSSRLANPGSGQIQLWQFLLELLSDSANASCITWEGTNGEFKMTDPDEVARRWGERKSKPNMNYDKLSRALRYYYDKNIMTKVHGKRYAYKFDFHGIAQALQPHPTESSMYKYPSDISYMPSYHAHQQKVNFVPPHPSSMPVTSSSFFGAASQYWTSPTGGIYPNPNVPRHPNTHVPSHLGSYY
As to conditions: protein: recombinant; tags: N-terminal GST; dsDNA, one strand shown. In outline: (§1)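 The binding signal reported is, for every hexamer, its read frequency for a factor over its read frequency for the tag-only sample. Reads came from pools of yeast-expressed, GST-fused human transcription factors on glutathione beads, barcoded with DNA and mixed with that sample, which were incubated with 200 nmole of a random double-stranded 16-mer DNA library in Tris/NaCl/DTT/glycerol buffer at room temperature for 30 min. After washing, the pools were crosslinked with 0.1% formaldehyde, proximity-ligated with BsaI/T4 ligase for 1 h at 37 °C, PCR-amplified and sequenced on an Illumina NextSeq500.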

Another experiment has as its target T2, ELK1 (Homo sapiens, UniProt P19419 1-428).
T2 sequence: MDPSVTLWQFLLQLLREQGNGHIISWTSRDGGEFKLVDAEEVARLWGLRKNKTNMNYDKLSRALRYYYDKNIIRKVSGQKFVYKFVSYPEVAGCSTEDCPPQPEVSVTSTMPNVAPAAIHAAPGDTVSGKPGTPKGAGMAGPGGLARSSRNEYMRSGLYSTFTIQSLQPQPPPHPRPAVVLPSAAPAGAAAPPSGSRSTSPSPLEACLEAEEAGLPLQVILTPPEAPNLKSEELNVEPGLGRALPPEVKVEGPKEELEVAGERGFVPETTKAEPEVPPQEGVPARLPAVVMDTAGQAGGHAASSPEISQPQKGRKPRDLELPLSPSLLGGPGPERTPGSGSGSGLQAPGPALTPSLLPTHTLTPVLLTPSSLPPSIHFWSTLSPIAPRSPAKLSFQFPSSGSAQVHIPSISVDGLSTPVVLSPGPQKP
Particulars: protein: recombinant; tags: N-terminal GST; dsDNA, one strand shown. Put shortly: as §1

The target of another experiment is T3, GABPA (Homo sapiens, UniProt Q06546 1-454).
T3 sequence: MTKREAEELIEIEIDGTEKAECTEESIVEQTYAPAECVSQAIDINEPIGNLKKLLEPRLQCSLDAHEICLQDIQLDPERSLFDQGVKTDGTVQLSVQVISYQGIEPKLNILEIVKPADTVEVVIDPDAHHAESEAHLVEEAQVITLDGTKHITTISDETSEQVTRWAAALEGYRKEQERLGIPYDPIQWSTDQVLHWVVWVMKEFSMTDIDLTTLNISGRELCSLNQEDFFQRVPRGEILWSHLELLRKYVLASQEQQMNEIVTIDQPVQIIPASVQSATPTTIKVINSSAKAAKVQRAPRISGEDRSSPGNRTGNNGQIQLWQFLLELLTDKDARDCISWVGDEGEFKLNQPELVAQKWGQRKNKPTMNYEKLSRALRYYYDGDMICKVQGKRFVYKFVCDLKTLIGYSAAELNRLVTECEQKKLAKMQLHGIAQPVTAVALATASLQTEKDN
Particulars: protein: recombinant; tags: N-terminal GST; dsDNA, one strand shown. Put shortly:
as §1

Another experiment concerns the target T4, ERG (Homo sapiens, UniProt P11308 1-479).
T4 sequence: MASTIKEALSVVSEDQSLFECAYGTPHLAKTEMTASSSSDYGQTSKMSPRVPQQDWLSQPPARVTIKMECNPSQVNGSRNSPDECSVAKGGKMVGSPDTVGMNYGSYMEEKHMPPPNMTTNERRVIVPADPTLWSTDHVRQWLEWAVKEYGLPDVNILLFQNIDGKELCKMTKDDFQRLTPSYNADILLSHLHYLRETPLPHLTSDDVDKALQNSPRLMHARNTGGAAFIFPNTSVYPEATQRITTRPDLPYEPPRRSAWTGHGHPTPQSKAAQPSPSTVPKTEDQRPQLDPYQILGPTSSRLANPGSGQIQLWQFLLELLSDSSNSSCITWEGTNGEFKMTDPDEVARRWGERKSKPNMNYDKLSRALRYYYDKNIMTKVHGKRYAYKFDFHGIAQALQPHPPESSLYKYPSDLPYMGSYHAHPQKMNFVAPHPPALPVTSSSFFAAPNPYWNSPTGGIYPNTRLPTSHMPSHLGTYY
Particulars: protein: recombinant; tags: N-terminal GST; dsDNA, one strand shown. In outline: as §1

For another experiment, the target named is ELF1 (Homo sapiens, UniProt P32519 1-619). Particulars: protein: recombinant; tags: N-terminal GST; dsDNA, one strand shown. Put shortly:
as §1

The target of another experiment is T5, EHF (Homo sapiens, UniProt Q9NZC4 1-300).
T5 sequence: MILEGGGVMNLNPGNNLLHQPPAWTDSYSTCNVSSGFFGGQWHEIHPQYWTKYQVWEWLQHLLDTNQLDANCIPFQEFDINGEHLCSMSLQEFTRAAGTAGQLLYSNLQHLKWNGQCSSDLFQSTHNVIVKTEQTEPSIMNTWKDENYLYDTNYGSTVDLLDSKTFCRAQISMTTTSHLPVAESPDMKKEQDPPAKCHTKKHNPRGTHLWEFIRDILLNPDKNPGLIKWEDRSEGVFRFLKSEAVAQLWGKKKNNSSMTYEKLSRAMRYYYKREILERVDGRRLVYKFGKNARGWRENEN
Particulars: protein: recombinant; tags: N-terminal GST; dsDNA, one strand shown. In outline: as §1

The target of the next experiment is SPI1 (Homo sapiens, UniProt P17947 1-270). Particulars: protein: recombinant; tags: N-terminal GST; dsDNA, one strand shown. In outline: as §1
A further experiment deals with SPIB (Homo sapiens, UniProt Q01892 1-262). Particulars: protein: recombinant; tags: N-terminal GST; dsDNA, one strand shown. In outline:
as §1

The next experiment has as its target T6, ELK3 (Homo sapiens, UniProt P41970 1-407).
T6 sequence: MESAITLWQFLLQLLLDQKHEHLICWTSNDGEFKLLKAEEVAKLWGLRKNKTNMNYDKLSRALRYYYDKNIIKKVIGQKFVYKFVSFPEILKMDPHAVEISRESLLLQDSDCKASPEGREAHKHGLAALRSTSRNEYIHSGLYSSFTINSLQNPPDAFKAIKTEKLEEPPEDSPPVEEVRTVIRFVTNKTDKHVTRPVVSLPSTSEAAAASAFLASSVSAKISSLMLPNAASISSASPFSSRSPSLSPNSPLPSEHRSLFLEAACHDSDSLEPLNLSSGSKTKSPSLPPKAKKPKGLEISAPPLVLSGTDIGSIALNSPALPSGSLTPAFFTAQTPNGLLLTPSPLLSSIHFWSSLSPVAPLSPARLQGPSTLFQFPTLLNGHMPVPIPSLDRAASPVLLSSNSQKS
As to conditions: protein: recombinant; tags: N-terminal GST; dsDNA, one strand shown. In outline: as §1

For another experiment, the target named is T7, FEV (Homo sapiens, UniProt Q99581 1-238).
T7 sequence: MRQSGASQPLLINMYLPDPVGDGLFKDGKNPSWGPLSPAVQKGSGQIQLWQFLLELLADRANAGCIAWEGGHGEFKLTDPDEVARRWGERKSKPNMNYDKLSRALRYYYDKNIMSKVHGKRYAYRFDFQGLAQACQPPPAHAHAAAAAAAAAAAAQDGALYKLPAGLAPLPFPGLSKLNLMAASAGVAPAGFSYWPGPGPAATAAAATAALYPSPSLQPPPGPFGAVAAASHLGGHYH
Particulars: protein: recombinant; tags: N-terminal GST; dsDNA, one strand shown. In outline:
as §1

The target in the next experiment is ETV5 (Homo sapiens, UniProt P41161 1-510). As to conditions: protein: recombinant; tags: N-terminal GST; dsDNA, one strand shown. Put shortly:
as §1

Another experiment deals with HSF1 (Homo sapiens, UniProt Q00613 1-529). As to conditions: protein: recombinant; tags: N-terminal GST; chain copies: 3; dsDNA, one strand shown. Put shortly: as §1
Sequence of HSF1 (Q00613 whole entry): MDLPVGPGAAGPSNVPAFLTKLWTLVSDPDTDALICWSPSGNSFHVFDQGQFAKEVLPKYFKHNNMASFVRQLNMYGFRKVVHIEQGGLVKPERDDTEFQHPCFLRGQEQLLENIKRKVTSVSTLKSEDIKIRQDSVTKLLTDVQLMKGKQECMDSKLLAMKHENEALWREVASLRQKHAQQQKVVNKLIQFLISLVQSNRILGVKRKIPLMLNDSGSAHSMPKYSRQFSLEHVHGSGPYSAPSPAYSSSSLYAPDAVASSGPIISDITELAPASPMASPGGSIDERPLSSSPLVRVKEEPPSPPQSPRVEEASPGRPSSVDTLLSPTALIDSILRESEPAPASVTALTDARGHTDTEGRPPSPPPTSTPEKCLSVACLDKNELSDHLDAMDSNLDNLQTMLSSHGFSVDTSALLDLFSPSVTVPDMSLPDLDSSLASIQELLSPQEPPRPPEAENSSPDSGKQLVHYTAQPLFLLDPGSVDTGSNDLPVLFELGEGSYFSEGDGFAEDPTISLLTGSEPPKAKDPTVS
In a further experiment the target is T8, SPIC (Homo sapiens, UniProt Q8N5J4 1-248).
T8 sequence: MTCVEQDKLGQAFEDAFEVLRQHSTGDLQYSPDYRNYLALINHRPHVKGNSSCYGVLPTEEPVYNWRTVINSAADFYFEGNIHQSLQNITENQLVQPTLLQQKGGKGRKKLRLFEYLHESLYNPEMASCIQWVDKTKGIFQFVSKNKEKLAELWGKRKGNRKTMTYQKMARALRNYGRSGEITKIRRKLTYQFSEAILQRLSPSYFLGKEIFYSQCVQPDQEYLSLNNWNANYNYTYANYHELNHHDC
Particulars: protein: recombinant; tags: N-terminal GST; dsDNA, one strand shown. Put shortly:
as §1

In a further experiment the target is ELF4 (Homo sapiens, UniProt Q99607 1-663). As to conditions: protein: recombinant; tags: N-terminal GST; dsDNA, one strand shown. Put shortly: as §1
Sequence of ELF4 (Q99607 whole entry): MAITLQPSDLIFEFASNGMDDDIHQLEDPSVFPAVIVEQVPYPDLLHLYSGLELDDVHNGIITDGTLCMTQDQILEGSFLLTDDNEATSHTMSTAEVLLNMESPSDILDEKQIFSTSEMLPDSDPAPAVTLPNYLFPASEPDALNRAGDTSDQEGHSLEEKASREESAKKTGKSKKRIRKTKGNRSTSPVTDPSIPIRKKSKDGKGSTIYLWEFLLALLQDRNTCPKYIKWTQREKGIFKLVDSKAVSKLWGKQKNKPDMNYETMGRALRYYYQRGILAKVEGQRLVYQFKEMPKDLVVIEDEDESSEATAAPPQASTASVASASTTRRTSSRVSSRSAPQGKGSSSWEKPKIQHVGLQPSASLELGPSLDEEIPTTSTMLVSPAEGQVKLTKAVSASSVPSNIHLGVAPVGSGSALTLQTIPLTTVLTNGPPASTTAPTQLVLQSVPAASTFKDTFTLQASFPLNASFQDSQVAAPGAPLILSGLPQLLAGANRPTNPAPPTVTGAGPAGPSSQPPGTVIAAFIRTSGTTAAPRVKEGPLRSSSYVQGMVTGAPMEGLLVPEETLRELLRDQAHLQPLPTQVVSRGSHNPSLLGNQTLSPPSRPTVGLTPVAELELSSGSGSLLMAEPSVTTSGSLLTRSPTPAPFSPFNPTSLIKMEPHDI
The target of another experiment is T9, ELK4 (Homo sapiens, UniProt P28324-2 1-405).
T9 sequence: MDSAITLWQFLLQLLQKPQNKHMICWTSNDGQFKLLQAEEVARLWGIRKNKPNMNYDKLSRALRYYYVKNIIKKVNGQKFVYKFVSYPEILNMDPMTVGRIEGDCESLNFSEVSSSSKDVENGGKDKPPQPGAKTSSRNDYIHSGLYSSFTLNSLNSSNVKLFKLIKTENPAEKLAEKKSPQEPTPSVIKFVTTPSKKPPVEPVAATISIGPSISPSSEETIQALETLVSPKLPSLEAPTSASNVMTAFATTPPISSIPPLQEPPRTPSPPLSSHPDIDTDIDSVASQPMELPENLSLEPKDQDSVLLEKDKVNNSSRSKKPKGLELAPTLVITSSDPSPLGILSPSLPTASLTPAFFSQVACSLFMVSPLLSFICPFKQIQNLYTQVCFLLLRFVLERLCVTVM
As to conditions: protein: recombinant; tags: N-terminal GST; dsDNA, one strand shown. In outline:
as §1

Another experiment deals with T10, ETV2 (Homo sapiens, UniProt O00321 1-342).
T10 sequence: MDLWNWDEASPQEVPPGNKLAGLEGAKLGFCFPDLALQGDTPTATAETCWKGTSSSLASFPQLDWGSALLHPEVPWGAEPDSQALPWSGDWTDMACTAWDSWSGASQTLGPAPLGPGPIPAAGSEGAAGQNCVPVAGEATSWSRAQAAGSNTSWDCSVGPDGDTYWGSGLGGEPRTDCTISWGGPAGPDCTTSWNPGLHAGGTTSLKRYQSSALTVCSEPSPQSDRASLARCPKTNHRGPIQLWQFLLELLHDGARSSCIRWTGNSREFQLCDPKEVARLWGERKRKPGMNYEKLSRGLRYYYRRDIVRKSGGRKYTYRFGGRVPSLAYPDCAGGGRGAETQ
As to conditions: protein: recombinant; tags: N-terminal GST; dsDNA, one strand shown. In outline: as §1

For another experiment, the target named is CRX (Homo sapiens, UniProt O43186 1-299). As to conditions: protein: recombinant; tags: N-terminal GST; dsDNA, one strand shown. Put shortly: as §1
Sequence of CRX (O43186 whole entry): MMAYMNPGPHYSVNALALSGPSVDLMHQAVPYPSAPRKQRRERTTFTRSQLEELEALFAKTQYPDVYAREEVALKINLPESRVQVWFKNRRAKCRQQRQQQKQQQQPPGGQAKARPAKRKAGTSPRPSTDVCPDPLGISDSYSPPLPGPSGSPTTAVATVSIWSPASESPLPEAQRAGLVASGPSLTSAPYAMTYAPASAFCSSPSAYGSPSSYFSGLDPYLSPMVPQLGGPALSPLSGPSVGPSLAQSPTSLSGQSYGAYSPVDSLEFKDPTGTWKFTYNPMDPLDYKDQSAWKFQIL
In the next experiment the target is ETV1 (Homo sapiens, UniProt P50549 1-477). Particulars: protein: recombinant; tags: N-terminal GST; dsDNA, one strand shown. Put shortly:
as §1

Sequence of SPIB (Q01892 whole entry): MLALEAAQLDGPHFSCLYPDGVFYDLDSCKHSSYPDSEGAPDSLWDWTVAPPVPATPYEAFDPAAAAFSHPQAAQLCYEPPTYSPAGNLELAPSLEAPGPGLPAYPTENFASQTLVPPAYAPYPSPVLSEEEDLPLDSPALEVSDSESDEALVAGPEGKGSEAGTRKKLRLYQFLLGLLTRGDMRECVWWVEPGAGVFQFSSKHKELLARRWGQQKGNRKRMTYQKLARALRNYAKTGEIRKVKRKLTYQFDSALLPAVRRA
Sequence of ELF1 (P32519 whole entry): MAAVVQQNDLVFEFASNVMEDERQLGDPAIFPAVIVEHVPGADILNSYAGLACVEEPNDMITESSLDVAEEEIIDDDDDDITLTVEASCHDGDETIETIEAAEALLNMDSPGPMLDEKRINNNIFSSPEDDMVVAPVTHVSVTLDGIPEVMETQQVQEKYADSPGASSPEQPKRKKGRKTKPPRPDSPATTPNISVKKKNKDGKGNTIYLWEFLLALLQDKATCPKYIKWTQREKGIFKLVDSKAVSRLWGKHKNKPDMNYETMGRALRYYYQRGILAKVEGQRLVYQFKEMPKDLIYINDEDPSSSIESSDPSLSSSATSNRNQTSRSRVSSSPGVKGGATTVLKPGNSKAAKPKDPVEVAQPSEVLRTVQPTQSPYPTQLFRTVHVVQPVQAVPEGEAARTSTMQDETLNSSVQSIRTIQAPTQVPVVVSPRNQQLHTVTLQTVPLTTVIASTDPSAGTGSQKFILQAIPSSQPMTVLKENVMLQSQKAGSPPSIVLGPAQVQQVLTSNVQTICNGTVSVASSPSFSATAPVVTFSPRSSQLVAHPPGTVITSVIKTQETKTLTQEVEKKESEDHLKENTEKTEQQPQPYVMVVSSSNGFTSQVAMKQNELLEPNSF
Sequence of ETV1 (P50549 whole entry): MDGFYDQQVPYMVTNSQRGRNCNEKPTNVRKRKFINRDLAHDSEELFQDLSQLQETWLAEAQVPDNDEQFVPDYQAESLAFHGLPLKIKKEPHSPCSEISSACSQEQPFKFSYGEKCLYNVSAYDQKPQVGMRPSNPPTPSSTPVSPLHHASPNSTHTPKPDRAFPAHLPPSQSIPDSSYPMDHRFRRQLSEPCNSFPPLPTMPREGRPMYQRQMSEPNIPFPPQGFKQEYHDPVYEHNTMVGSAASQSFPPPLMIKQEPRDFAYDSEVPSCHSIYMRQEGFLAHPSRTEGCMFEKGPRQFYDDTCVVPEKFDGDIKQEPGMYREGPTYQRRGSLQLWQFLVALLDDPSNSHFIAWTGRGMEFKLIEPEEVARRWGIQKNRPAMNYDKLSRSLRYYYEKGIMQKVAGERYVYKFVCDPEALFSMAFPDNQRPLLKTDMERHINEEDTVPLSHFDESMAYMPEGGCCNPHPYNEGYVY
Sequence of ETV5 (P41161 whole entry): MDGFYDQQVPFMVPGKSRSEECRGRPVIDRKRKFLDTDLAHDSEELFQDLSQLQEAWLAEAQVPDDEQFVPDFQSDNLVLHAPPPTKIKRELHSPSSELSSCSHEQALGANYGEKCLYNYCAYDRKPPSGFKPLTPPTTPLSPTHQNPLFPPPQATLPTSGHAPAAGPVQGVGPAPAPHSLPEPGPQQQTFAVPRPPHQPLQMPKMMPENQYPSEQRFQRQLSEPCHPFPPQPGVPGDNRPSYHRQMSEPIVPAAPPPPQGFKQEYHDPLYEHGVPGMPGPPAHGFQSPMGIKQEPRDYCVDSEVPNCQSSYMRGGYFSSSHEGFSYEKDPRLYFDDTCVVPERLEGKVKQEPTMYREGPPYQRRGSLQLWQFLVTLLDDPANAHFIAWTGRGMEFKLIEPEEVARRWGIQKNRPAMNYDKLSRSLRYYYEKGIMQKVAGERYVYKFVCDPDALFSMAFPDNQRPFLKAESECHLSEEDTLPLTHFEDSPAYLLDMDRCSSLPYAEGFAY

For the sequence ATCATA, the binding signal was 1.07 fold enrichment (6-mer frequency, TF over GST control) with FLI1; 1.06 fold enrichment (6-mer frequency, TF over GST control) with ELK1; 1.16 fold enrichment (6-mer frequency, TF over GST control) in the experiment with GABPA; 1.05 fold enrichment (6-mer frequency, TF over GST control) with ERG; 1.12 fold enrichment (6-mer frequency, TF over GST control) with ELF1; 1.03 fold enrichment (6-mer frequency, TF over GST control) in the experiment with EHF. The binding signal with SPI1 was 1.05 fold enrichment (6-mer frequency, TF over GST control); with SPIB, 1.18 fold enrichment (6-mer frequency, TF over GST control); in the experiment with ELK3 it was 1.09 fold enrichment (6-mer frequency, TF over GST control); with FEV it was 1.07 fold enrichment (6-mer frequency, TF over GST control); with ETV5, 1.09 fold enrichment (6-mer frequency, TF over GST control); with HSF1, 1.16 fold enrichment (6-mer frequency, TF over GST control). Moreover, the binding signal in the experiment with SPIC was 1.04 fold enrichment (6-mer frequency, TF over GST control); with ELF4, 1.08 fold enrichment (6-mer frequency, TF over GST control); with ELK4, 1.08 fold enrichment (6-mer frequency, TF over GST control); with ETV2 it was 1.16 fold enrichment (6-mer frequency, TF over GST control); with CRX it was 1.39 fold enrichment (6-mer frequency, TF over GST control); with ETV1, 1.08 fold enrichment (6-mer frequency, TF over GST control).
